Laboratory results taken from PubChem BioAssay AID651640 (Broad Institute, 2012).
About 6,000 (1.7%) of roughly 350,000 compounds were called active. About 5% were inconclusive and are not listed. This is one part of a sample in which actives are shown more often than they occur. A number with no mark means an inactive call. Cut-off read from the data, not from the text of the source: active = CPE inhibition above about 20% (passing the limit was not always enough); inconclusive = no clear call, values can overlap the other calls; tested in BHK-21 cells.

Assay: protection of cells from dengue 2 killing – plate reader, single concentration, primary screen (AID 651640);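 note: 0% = median of neutral control wells and 100% = median of positive control wells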
Conditions: DENV2-infected cells, cytopathic effect rescue, at 9.99 µM, hits give high values
Work on `C[C@@H]1CCCCO[C@H](CN(C)CC2CCCCC2)[C@H](C)CN([C@H](C)CO)C(=O)c2cc(NS(=O)(=O)c3ccc(F)cc3)ccc2O1` yielded a CPE inhibition of -1.47%.
Work on `CCOC(=O)[C@]12CCCC=C1N(Cc1ccc(Cl)cc1Cl)C(=O)[C@H](CC(=O)N1CCCCC1)C2` yielded a CPE inhibition of 4.66%.
For `Cc1cc(C)n(CCNS(=O)(=O)c2ccc(Cl)cc2)n1`, the CPE inhibition was 8.8%.
`C[C@H](CO)N1C[C@H](C)[C@@H](CN(C)CC2CC2)Oc2ccc(NC(=O)Nc3ccccc3)cc2CC1=O` gave a CPE inhibition of 7.45%.
Work on `CN1CCN(C(=O)C[C@@H]2CC[C@@H]3[C@@H](COc4ccc(NC(=O)c5ccc(F)c(F)c5)cc4C(=O)N3C)O2)CC1` yielded a CPE inhibition of -5.7%.
For `CCCC/C=C/c1cccc2nncn12`, the CPE inhibition was 28.7% (active).
In the case of `C[C@H]1CN([C@@H](C)CO)C(=O)c2cccc(NC(=O)C3CCOCC3)c2O[C@@H]1CN(C)C`, the CPE inhibition is reported as 39.5% (active).
In the case of `Cc1cc(C)n2c(Nc3c(C)cccc3C)c(CCc3ccccc3)nc2n1`, the CPE inhibition is reported as 20.8% (active).
For `O=C(O)c1ccccc1-c1cccc2nncn12`, the CPE inhibition was -0.993%.
In the case of `C[C@@H]1CN([C@@H](C)CO)C(=O)c2cc(NC(=O)Nc3cccc4ccccc34)ccc2O[C@@H](C)CCCCO[C@@H]1CN(C)S(=O)(=O)c1ccc(Cl)cc1`, the CPE inhibition is reported as -12.5%.
Work on `C[C@@H]1CCCCO[C@H](CN(C)S(=O)(=O)c2cccs2)[C@H](C)CN([C@@H](C)CO)C(=O)c2cc(NS(=O)(=O)c3cccs3)ccc2O1` yielded a CPE inhibition of -8.04%.
In the case of `COc1ccc(CN(C)C[C@@H]2Oc3ccc(NC(=O)Nc4cccc5ccccc45)cc3C(=O)N([C@H](C)CO)C[C@H]2C)cc1`, the CPE inhibition is reported as 1.24%.
`C[C@@H]1CCCCO[C@H](CN(C)C(=O)CCC(F)(F)F)[C@H](C)CN([C@H](C)CO)C(=O)c2cc(NC(=O)NC3CCCCC3)ccc2O1` gave a CPE inhibition of 0.687%.
For `Cc1ccc(C(=O)N2CCN(S(=O)(=O)N3CCOCC3)CC2)cc1`, the CPE inhibition was -4.28%.
With `C[C@@H]1CN([C@H](C)CO)C(=O)c2cc(C#CCN(C)C)cnc2O[C@@H]1CN(C)C(=O)Cc1cccnc1` the CPE inhibition was 6.92%.
`CN1C(=O)c2cc(NC(=O)c3cccs3)ccc2OC[C@H]2O[C@@H](CC(=O)NCC3CC3)CC[C@@H]21` showed a CPE inhibition of -3.31%.
For `Cc1ccc(S(=O)(=O)N(C)C[C@H]2OCc3ccccc3-c3ccccc3C(=O)N([C@@H](C)CO)C[C@@H]2C)cc1`, the CPE inhibition was 0.795%.
For `O=C(O)C1C2C=CC(C2)C1C(=O)NCc1ccccc1` (stereo unspecified), the CPE inhibition was 23.9% (active).
`CC1(c2ccc(Cl)cc2)NC(=O)N(CC(=O)c2ccc3c(c2)OCO3)C1=O` (stereo unspecified) gave a CPE inhibition of 14.3%.
With `C/C=C/c1ccc([C@H]2[C@@H](CO)N(C(=O)NCCC)[C@H]2CN(C)C(C)=O)cc1` the CPE inhibition was -22.2%.
Work on `C[C@H](CO)N1C[C@H](C)[C@H](CN(C)S(=O)(=O)c2ccc(C#N)cc2)Oc2ncc(-c3cccc(F)c3)cc2C1=O` yielded a CPE inhibition of 2.2%.
For `CO[C@H]1CN(C)C(=O)c2ccc(NC(=O)C3CCOCC3)cc2OC[C@H](C)NC[C@H]1C`, the CPE inhibition was -0.477%.
With `COC(=O)CN1C(=O)[C@H]2[C@@H](C3CC3)N3C(=O)CN(Cc4ccc(-c5ccccc5)cc4)C(=O)[C@@]3(Cc3ccccc3)[C@H]2C1=O` the CPE inhibition was 3.26%.
Compound `O=C(C[C@@H]1CC[C@H](NC(=O)Cc2ccccn2)[C@H](CO)O1)NCCc1ccncc1` has a CPE inhibition of 1.65%.
Compound `C[C@@H]1CCCCO[C@@H](CN(C)C(=O)C2CCCCC2)[C@@H](C)CN([C@H](C)CO)C(=O)c2cc(NC(=O)c3ccccc3)ccc2O1` has a CPE inhibition of 17.1%.
`Cc1ccc(C)c(CN2CCC(CNC(=O)C3CCCN(c4ncnc5c4nc4n5CCCCC4)C3)CC2)c1` (stereo unspecified) showed a CPE inhibition of 3.53%.
Compound `C[C@H]1CCCCO[C@H](CN(C)CC2CC2)[C@@H](C)CN([C@@H](C)CO)C(=O)c2cc(NS(C)(=O)=O)ccc2O1` has a CPE inhibition of 2.25%.
Compound `C=CCN=C1NC(c2cccc(C(F)(F)F)c2)C(C(=O)OC)=C(C)N1C` (stereo unspecified) has a CPE inhibition of 2.58%.
`OC[C@@H]1[C@H](c2ccc(C#Cc3ccccc3)cc2)[C@@H]2CN(Cc3cncnc3)CCCCN12` showed a CPE inhibition of 4.64%.
With `C[C@@H]1CCCCO[C@@H](CN(C)C(=O)NC2CCCCC2)[C@@H](C)CN([C@@H](C)CO)C(=O)c2cc(NC(=O)C3CCCCC3)ccc2O1` the CPE inhibition was -1.85%.
Compound `O=C(Nc1ccc(-c2ccccc2)cc1)[C@@H]1[C@@H](CO)[C@@H]2Cn3c(cccc3=O)[C@H]1N2Cc1ccncc1` has a CPE inhibition of -0.731%.
With `CCC(=O)N1[C@@H](CO)[C@@H](c2ccccc2)C12CN(C(=O)c1cnccn1)C2` the CPE inhibition was 21.9% (active).
Compound `COc1cccc(C#Cc2cnc3c(c2)C(=O)N([C@H](C)CO)C[C@@H](C)[C@@H](CN(C)C(=O)C2CCC2)O3)c1` has a CPE inhibition of -2.93%.
In the case of `COc1ccc(CN2C[C@H]3CON(C)[C@H]3C[C@H]2c2ccc(-c3cccc(F)c3)cc2)cc1`, the CPE inhibition is reported as 27.4% (active).
In the case of `O=C(NC1CCCC1)[C@H]1[C@H](CO)[C@H]2Cn3c(cccc3=O)[C@H]2N1C(=O)NC1CCCC1`, the CPE inhibition is reported as 1.25%.
With `CCCOC(=O)c1c(NC(=O)c2cnn3c2NC(c2ccccc2)CC3C(F)(F)F)sc2c1CCCC2` (stereo unspecified) the CPE inhibition was 84.1% (active).
